Screening results deposited in PubChem by National Center for Advancing Translational Sciences (NCATS).
Compounds with a hit are over-represented: about 19% of the library has one in this group of screens.
HT1080 IDH1KD tx – HT-1080 IDH1 knockdown cell toxicity (counter line); HT-1080 IDH1 knockdown viability, ATP luminescence, 48 h; Potency, µM (titrated, usually from 46.1 µM), inactives show top-dose activity, negative = toxicity, actives largely listed as cytotoxic; 360,000 tested, 2% active;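 also: 0% = DMSO wells and -100% = cell-free medium wells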
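Using the IDH1-knockdown HT-1080 line run in the same batch and compound series as the NT line, viability after 48 h at 37 °C was determined by CellTiter-Glo luminescence and expressed as % activity.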
HT1080NT lethal – kills 2HG-producing HT-1080-NT fibrosarcoma cells; HT-1080-NT fibrosarcoma viability, CellTiter-Glo ATP luminescence, 48 h; Potency, µM (doses to about 46.1 µM), inactives show at the highest dose activity, negative = less viability, actives largely listed as cytotoxic; 360,000 tested, 1.6% active; AID 686970;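 also: NT is the 2HG producing partner of a matched IDH1 knockdown line; 0% = DMSO-treated cells and -100% = media-only wells without cells; nearly all actives have a fitted effect of over 55% in size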
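A 48-hour cytotoxicity screen used HT-1080-NT cells plated 2 hours before compound delivery. ATP-based CellTiter-Glo luminescence measured viability, normalized to DMSO and no-cell controls.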
KB-3-1 cytotox – kills parental KB-3-1 adenocarcinoma cells. 400,000 tested, 1.4% active. Potency, µM (series often up to 46.1 µM), usual class: cytotoxic. KB-3-1 viability, CellTiter-Glo ATP luminescence, 72 h; also: nearly all actives have a fitted effect of over 60% in size
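Cells are dispensed, compounds pinned in, plates held at 37 °C for 72 h, then CellTiter-Glo is added and luminescence read after 10 minutes. Cell line: parental KB-3-1 in phenol-red-free DMEM, 10% FBS.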
DT40 TDP1 CPT – DT40-hTDP1 cell growth loss with CPT; 420,000 tested, 12% active; chicken DT40 Tdp1-/-;hTDP1 cells + 20 nM CPT, ATP luminescence, 48 h; Potency, µM (top dose mostly 46.2 µM), for inactives: top-dose activity change, negative = growth inhibition, hits mostly inhibitors; also: nearly all actives have a fitted effect of over 55% in size
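Chicken DT40 Tdp1-/- cells complemented with human TDP1, 400 cells/well, exposed to compounds plus 20 nM camptothecin for at least 48 h at 37 C; viability read as ATP content by CellTiter-Glo luminescence.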
KB-V1 MDR tox – kills drug-selected multidrug resistant KB-V1 cells; KB-V1 MDR cells viability, CellTiter-Glo, 72 h; Potency, µM (series often up to 46.1 µM), most hits filed as cytotoxic; 400,000 tested, 3.4% active; AID 1347076; also: nearly all actives have a fitted effect of over 60% in size
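Cytotoxicity via CellTiter-Glo luminescence after 72 h compound exposure at 37 degrees C. Cells: drug-selected KB-V1 line, DMEM phenol-red free plus 10% FBS. Compounds tested at multiple concentrations; normalized data fitted to concentration-effect curves.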
TDP1 cell noCPT – qHTS for Inhibitors of human tyrosyl-DNA phosphodiesterase 1 (TDP1): qHTS in cells in absence of CPT; DT40 Tdp1-/- hTDP1 cells, no CPT, ATP luminescence, 48 h; Potency, µM (top dose mostly 46.2 µM), for inactives: at the highest dose activity change, negative = growth inhibition, most hits filed as inhibitors; 420,000 tested, 15% active; also: nearly all actives have a fitted effect of over 55% in size
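Luminescent ATP content (CellTiter-Glo) served as the growth readout. Knockout chicken DT40 cells expressing human TDP1 were exposed to compounds without camptothecin for a minimum 48 hr at 37 °C.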
* = called active by the depositor; i = inactive; ? = inconclusive; nt = not tested or not shown; ! = not active in a repeat; [ ] = another dose, or the depositor's remark. Calls follow the shape of the dose curve; as a rule, active = well fitted curve in the direction sought with a large enough effect; inconclusive = small, poorly fitted or top-dose-only effect, or another doubt; inactive = no such curve, though single readings can be large; an effect the other way counts as inactive or inconclusive. Unless noted, % is scaled to controls: 0 for no effect and ±100 for the full control effect; potency is read from the fitted curve at half-maximal effect.

SMILES | HT1080 IDH1KD tx | HT1080NT lethal | KB-3-1 cytotox | DT40 TDP1 CPT | KB-V1 MDR tox | TDP1 cell noCPT
CS(=O)(=O)c1ccc(NC(=O)c2cc3c(cc2Cl)N2CCCCCC2=NS3(=O)=O)cc1 | -7% | 1% | i | -5% | i | -2%
CCN1CCN(c2c(C(=O)c3ccc(OC)cc3)cnc3ccccc23)CC1 | 0% | -2% | i | -15% | i | -18%
CN(Cc1ccccc1)S(=O)(=O)c1ccc(N2CCCC2=O)cc1 | 6% | 1% | i | ? | i | ?
Cc1ccc(NC(=O)C2CCN(C(=O)OC(C)(C)C)CC2)cc1S(=O)(=O)N1CCCCC1 | -16% | -9% | i | ? | i | -51%
CCOC(=O)CN1C(=O)CC(c2ccc([N+](=O)[O-])cc2)C1=O (stereo not given) | 8% | 6% | i | -19% | i | 5%
CC1CCc2c(sc3[nH]c(=S)n(C)c(=O)c23)C1 (stereo not given) | -10% | -6% | i | -26% | i | ?
COc1ccc(OC)c(NC(=O)COCc2cc(-c3ccco3)on2)c1 | nt | nt | i | ? | i | ?
CCOC(=O)c1cc(-c2ccccc2)sc1NC(=O)COC | 14% | 18% | i | -18% | i | -1%
O=S(=O)(Nc1nc2ccccc2nc1Nc1ccc(N2CCOCC2)cc1)c1cc(Cl)ccc1Cl | 23% | 19% | ? | ? | i | 13µM*
Cc1c(C(=O)Nc2ccc3c4c(cccc24)CC3)cccc1[N+](=O)[O-] | -12% | 1% | ? | ? | i | 16µM*
O=C1NC[C@H](Cc2ccccc2)N(C[C@H]2CCCN2C[C@H](Cc2ccccc2)N2C[C@H](Cc3ccccc3)N(CC3CCCCCC3)C(=O)C2=O)C1=O | ? | ? | ? | ? | i | 16µM*
CCC(C)NCCCCOc1ccc(Br)cc1 (stereo not given) | -7% | -17% | i | ? | i | 16µM*
CC(C)N(C(=O)[C@H]1C[C@H](CC(=O)NCCN2CCOCC2)C(=O)N2CCc3c([nH]c4cc(CCC(=O)N(C)C)ccc34)[C@]12C)C(C)C | 8% | 3% | i | -9% | i | -8%
O=C(CNC(c1ccccc1)c1ccccc1)Nc1ccccc1-c1ccccc1 | -29% | -17% | ? | ? | 15µM* | 18µM*
O=C(CSc1nccn1-c1ccccc1)Nc1nc2ccccc2s1 | nt | nt | i | ? | i | ?
O=C(c1ccc(-c2ccccc2)c(F)c1)C1CCCN(C(=O)c2cncs2)C1 (stereo not given) | -6% | -18% | i | ? | ? | 13µM*
Cc1ccnc(NS(=O)(=O)c2ccc3ccccc3c2)n1 | -2% | 11% | i | -11% | ? | -12%
Cc1ccc(CN2CCSc3ccc(C(=O)N4CCN(c5ccccc5)CC4)cc32)cc1 | nt | nt | i | ? | i | -24%
COc1ccccc1N1CCN(CC(=O)Nc2ccc(S(=O)(=O)N3CCCCCC3)cc2)CC1 | -21% | -21% | ? | ? | i | ?
CCOc1ccc(-c2c(C(=O)N/N=C(\C)c3cccnc3)nnn2-c2nonc2N)cc1 | -22% | -12% | i | 0% | ? | 17%
CCc1cc(C(=O)N2CCCC(C(=O)c3cccc(OC(C)C)c3)C2)n(C)n1 (stereo not given) | -15% | -5% | i | 16µM* | i | 18µM*
COc1ccc(C(=O)O)cc1S(=O)(=O)N1CCN(Cc2ccc3c(c2)OCO3)CC1 | 17% | 14% | i | 26% | i | -11%
CCN(CC)C(=O)[C@H]1C[C@H](CC(=O)NC/C=C(\C)CCC=C(C)C)C(=O)N2CCc3c([nH]c4ccc(Cl)cc34)[C@]12C | 1% | 8% | ? | ? | i | ?
CCCC(=O)Nc1ccc(C(=O)NNC(=O)c2cccc([N+](=O)[O-])c2)cc1 | 0% | -3% | i | -4% | i | -10%
Cc1cc(C)cc(NC(=S)Nc2cccc3ccccc23)c1 | -14% | -6% | i | ? | i | -24%
SMILES | HT1080 IDH1KD tx | HT1080NT lethal | KB-3-1 cytotox | DT40 TDP1 CPT | KB-V1 MDR tox | TDP1 cell noCPT
CC(CNC(=O)c1ccc(C#N)cc1)NC(=O)c1ccc(C#N)cc1 (stereo not given) | -3% | -1% | i | -3% | ? | -5%
Cc1cc(C)c(NC(=O)CCN2C(=O)c3ccccc3Sc3ncccc32)c(C)c1 | nt | nt | i | ? | ? | 21µM*
COc1ccc(SCCN2CC[C@@H](C(C)(C)C)CCC2=O)cc1 | -4% | 0% | i | ? | ? | 16µM*
COc1ccc(C(=O)c2ccccc2)cc1 | 11% | 1% | ? | 16% | i | -11%
COc1ccc(CCNC(=O)c2ccc3c(c2)ncn3-c2ccc(C)cc2C)cc1OC | nt | nt | i | ? | i | 21µM*
CCOC(=O)c1cc(-c2ccc(C)cc2)n(CCC(=O)NCCCOC)c1C | 1% | 5% | i | -22% | i | -13%
C=CCN1C(=O)C(CC(=O)Nc2ccc(OC)cc2)N(Cc2ccco2)C1=S (stereo not given) | -4% | -3% | i | -7% | 21µM* | -18%
COc1ccc([C@H]2CC(=O)C=C(c3cc(C)ccc3OC)C2)cc1 | ? | ? | 21µM* | 4.1µM* | 5.8µM* | 6.5µM*
O=C(Nc1ccc(Oc2ccccc2)nc1)C1CCCCN1Cc1ccco1 (stereo not given) | ? | ? | i | 4.1µM* | ? | 4.1µM*
CCC1CN(C)C2Cc3c([nH]c4ccccc34)C(=O)CC1C2C(=O)OC (stereo not given) | -1% | 0% | i | 23µM* | i | -38%
NC1=NC[C@@H](Cc2ccc(O)cc2)N1CCc1cccc(F)c1 | -4% | 0% | i | ? | ? | -52%
Cc1cc(C(=O)N2CCCC(N3CCN(c4cccc(C(F)(F)F)c4)CC3)C2)no1 (stereo not given) | 10% | 8% | nt | ? | nt | 16µM*
O=C(Nc1c2c(nc3ccccc13)CCCC2)c1ccccc1Cl | 5% | 8% | i | 16% | i | -8%
COc1ccc(N(CC(=O)N2CCN(c3cccc(C)c3C)CC2)S(=O)(=O)c2c(C)noc2C)cc1 | -12% | -11% | ? | 21µM* | i | 16µM*
COc1cc2c(cc1OC)CN(C(=O)COc1ccccc1C#N)CC2 | -23% | -4% | i | 21µM* | i | 12µM*
c1csc(-c2nc3nc4ccccc4nc3n2Cc2ccc3c(c2)OCO3)c1 | -19% | -12% | ? | 18µM* | i | ?
CC(C)(C)c1ccc(C(=O)N2CCC2(C)C(=O)NCc2cccc3ccccc23)cc1 (stereo not given) | ? | ? | ? | 18µM* | i | -96%
